Our source for the growth values is PubChem BioAssay (NCI).

The structures appear in SMILES notation. About 83,000 compounds went through this panel and 20% of them were active in at least one assay; those are over-represented in the sample as a whole.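 Single-dose data. Exposure time 48 hours. Values below 10 considered active.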 The source made the active and inactive calls.

The first experiment has as its system SK-MEL-2 melanoma. As to the kind of experiment: NCI-60 one-dose screen, 48 h (100 = growth as untreated, 0 = no growth, -100 = all killed). The following applies: 10 µM unless noted.
In the case of `CC(=O)OC[C@H]1OC(Sc2sc(C(=O)c3ccc(C)cc3)c(N)c2-c2nc3ccccc3s2)[C@H](OC(C)=O)[C@@H](OC(C)=O)[C@@H]1OC(C)=O` (some centres not stated), the growth is 93.6% (inactive).
On to `COC1=C(C)C(=O)c2c(c(CCCl)c3n2CCC3O)C1=O` (configuration not stated), for which the growth was -48.8% (active).
On the same count and under the same terms, under `Oc1ccc(C#CCOc2ccccc2)cc1CNCCN(Cc1ccccn1)Cc1ccccn1` stands 61.2% (inactive).
On the same count and under the same terms, under `CCc1nnc(NC(=O)c2nnn(-c3ccccc3)c2-c2ccco2)s1` stands 108% (inactive); under `CNc1nc2c(s1)C(c1cccc(F)c1)CC(=O)N2` (configuration not stated), 100% (inactive).
With `CC(=O)O.CN1[CH-]N(Cc2ccc(C#N)cc2)c2ccccc21.[Ag+]`, the growth was 89.8% (inactive).
On the same count and under the same terms, the figure for `O=C(Nc1ccc(F)cc1F)c1cc(F)ccc1O` is -20% (active); for `CCc1ccc(Oc2c(-c3ccc(OCc4ccc(Cl)cc4)cc3O)nn(C)c2C(F)(F)F)cc1` it is -30.7% (active).
Consider `CCC(=O)Nc1ccc(-c2nc(-c3cccc(OC)c3)c(-c3ccnc(Br)c3)[nH]2)cc1`, for which the growth was 70.2% (inactive).
For the compound `CC/C=C\C[C@@H](O)C/C=C1/C(=O)C=C[C@H]1C/C=C\CCCC(=O)OC`, the growth was 77.9% (inactive).
Same read-out and setting: under `CC(=O)CC(c1ccccc1)c1c(C)[nH]c2ccccc12` (configuration not stated) stands 105% (inactive).
On to `COc1ccc(-c2nc(NCCO)[nH]c(=O)c2C#N)cc1`, for which the growth is 98.6% (inactive).
Consider `COc1ccn2c(C(C)=O)cc(C(=O)c3ccc4c(c3)Sc3ccccc3N4)c2c1`, for which the growth was 27.3% (inactive).
On the same count and under the same terms, the figure for `COC(=O)C(Cc1ccccc1)NC(=O)NC(=O)NC(=O)CI` (configuration not stated) is 94.9% (inactive); for `CCCCCCCCCCCCCCCCCCOc1ccc(CC(=O)OCC[N+](C)(C)C)cc1` it is 115% (inactive).
On the same count and under the same terms, the figure for `COc1ccc([C@H]2c3cc(OC)c(OC)cc3C=C(C=O)C2CO)cc1OC` (some centres not stated) is 20.8% (inactive); for `Cc1nn(-c2ccccc2)c(-n2ccnc2)c1/C=N/Nc1nc(-c2ccc(Cl)c(Cl)c2)cs1` it is 83.7% (inactive); for `Cc1cccc2c3c(sc12)C(c1ccc(Cl)cc1)C(C#N)=C(/N=C/c1ccc(Cl)cc1)O3` (configuration not stated) it is 43% (inactive).
For `Cc1ccc2c(-c3cc(-c4ccccc4)nc(N)c3C#N)cc(=O)oc2c1`, the growth was 97.1% (inactive).
Same read-out and setting: under `Cc1ncc(C(=O)Nc2ccc(CN3CCN(C)CC3)c(C(F)(F)F)c2)cc1C#Cc1ccc(N)nc1` stands -55% (active); under `COc1ccc(CN2c3ccccc3Sc3ccccc32)c(F)c1`, 30.4% (inactive); under `COc1ccc(-c2ncnc3c2ncn3CC#CCCl)cc1`, 53.4% (inactive).
The same measure, in the same setting: the figure for `COc1ccc(C(=O)C[C@]2(O)C(=O)Nc3c(Cl)ccc(Cl)c32)cc1` is 37.5% (inactive); for `c1ccc2c(-c3nc(-c4c[nH]c5ccncc45)cs3)c[nH]c2c1` it is 97.8% (inactive).
Consider `C=CCNc1ccc2c3c(cccc13)C(=O)N(N1C(=O)c3cccc4cccc(c34)C1=O)C2=O`, for which the growth was 107% (inactive).
For the compound `N#Cc1c(-c2ccccc2)nc(SCC(=O)Nc2nc(-c3ccc(Cl)cc3)cs2)[nH]c1=O`, the growth is 92.3% (inactive).
With `COc1cc(C(=O)/C=C/c2c(Cl)nc3sccn23)cc(OC)c1OC`, the growth was 86.1% (inactive).
The same measure, in the same setting: under `COc1ccc(-c2cc(-c3ccc(Cl)cc3)c(C#N)c(=O)n2CCCCCC(=O)Nc2ccccc2N)cc1` stands 58.5% (inactive); under `COc1cccc(/C=C2\C=C(c3ccccc3)N(Cc3ccccc3)C2=O)c1`, 72.6% (inactive).
Take `CCOC(=O)c1cn2ncnc(Oc3ccc(NC(=O)NCCN(C)C)c(Cl)c3)c2c1C`: the growth was 112% (inactive).
Regarding `COc1ccc(N2C(=O)C(Oc3ccccc3)C2c2ccc(C)cc2)cc1` (configuration not stated), the growth is 106% (inactive).
On the same count and under the same terms, the figure for `O=[N+]([O-])c1ccc(Cl)c(-c2cc(CCCCO)on2)c1` is 118% (inactive); for `COc1cccc2nc3n(c12)C(c1c(F)cccc1F)SC3` (configuration not stated) it is 86.2% (inactive); for `Cc1ccc(S(=O)(=O)N/N=C/C2(c3ccccc3)CC2)cc1` it is 126% (inactive).

The subject of a further experiment is EKVX NSCLC. The description is as above. The following applies: 10 µM unless noted.
On to `CC(=O)OC[C@H]1OC(Sc2sc(C(=O)c3ccc(C)cc3)c(N)c2-c2nc3ccccc3s2)[C@H](OC(C)=O)[C@@H](OC(C)=O)[C@@H]1OC(C)=O` (some centres not stated), for which the growth is 75% (inactive).
Still for that read-out and setting: under `COC1=C(C)C(=O)c2c(c(CCCl)c3n2CCC3O)C1=O` (configuration not stated) stands 13.6% (inactive).
As to `Oc1ccc(C#CCOc2ccccc2)cc1CNCCN(Cc1ccccn1)Cc1ccccn1`, the growth is 16% (inactive).
On the same count and under the same terms, under `CCc1nnc(NC(=O)c2nnn(-c3ccccc3)c2-c2ccco2)s1` stands 84.7% (inactive).
Same read-out and setting: the figure for `CNc1nc2c(s1)C(c1cccc(F)c1)CC(=O)N2` (configuration not stated) is 103% (inactive).
Same read-out and setting: the figure for `CC(=O)O.CN1[CH-]N(Cc2ccc(C#N)cc2)c2ccccc21.[Ag+]` is 108% (inactive); for `O=C(Nc1ccc(F)cc1F)c1cc(F)ccc1O` it is 64.2% (inactive).
Regarding `CCc1ccc(Oc2c(-c3ccc(OCc4ccc(Cl)cc4)cc3O)nn(C)c2C(F)(F)F)cc1`, the growth was 9.36% (active).
In the case of `CCC(=O)Nc1ccc(-c2nc(-c3cccc(OC)c3)c(-c3ccnc(Br)c3)[nH]2)cc1`, the growth was 64.6% (inactive).
As for `CC/C=C\C[C@@H](O)C/C=C1/C(=O)C=C[C@H]1C/C=C\CCCC(=O)OC`, the growth is 88.2% (inactive).
Same read-out and setting: the figure for `CC(=O)CC(c1ccccc1)c1c(C)[nH]c2ccccc12` (configuration not stated) is 85.9% (inactive); for `Cc1nc2cnc(N)c(C#Cc3cncc(C(=O)Nc4ccc(CN5CCN(C)CC5)c(C(F)(F)F)c4)c3)c2nc1C` it is 7.92% (active); for `COc1ccc(-c2nc(NCCO)[nH]c(=O)c2C#N)cc1` it is 110% (inactive).
Consider `COc1ccn2c(C(C)=O)cc(C(=O)c3ccc4c(c3)Sc3ccccc3N4)c2c1`, for which the growth is 37.6% (inactive).
The same measure, in the same setting: the figure for `COC(=O)C(Cc1ccccc1)NC(=O)NC(=O)NC(=O)CI` (configuration not stated) is 103% (inactive); for `O=C1CCC(C(=O)NCCNCCNC(=O)C2CCC(=O)N2)N1` (configuration not stated) it is 100% (inactive).
Same read-out and setting: the figure for `C(=N/Nc1ncnc2nc[nH]c12)/c1ccccn1` is 24.9% (inactive).
The same measure, in the same setting: the figure for `CCCCCCCCCCCCCCCCCCOc1ccc(CC(=O)OCC[N+](C)(C)C)cc1` is 101% (inactive).
Consider `COc1ccc([C@H]2c3cc(OC)c(OC)cc3C=C(C=O)C2CO)cc1OC` (some centres not stated), for which the growth was 91.2% (inactive).
On the same count and under the same terms, under `Cc1nn(-c2ccccc2)c(-n2ccnc2)c1/C=N/Nc1nc(-c2ccc(Cl)c(Cl)c2)cs1` stands 30.8% (inactive); under `Cc1ccc2c(n1)C(=O)C(Cl)=C(Nc1ccccc1C(C)C)C2=O`, 95.8% (inactive).
On the same count and under the same terms, the figure for `Cc1cccc2c3c(sc12)C(c1ccc(Cl)cc1)C(C#N)=C(/N=C/c1ccc(Cl)cc1)O3` (configuration not stated) is 46.5% (inactive).
`Cc1ccc2c(-c3cc(-c4ccccc4)nc(N)c3C#N)cc(=O)oc2c1`: the growth is 113% (inactive).
On the same count and under the same terms, under `Cc1ncc(C(=O)Nc2ccc(CN3CCN(C)CC3)c(C(F)(F)F)c2)cc1C#Cc1ccc(N)nc1` stands 9.23% (active); under `COc1ccc(CN2c3ccccc3Sc3ccccc32)c(F)c1`, 51% (inactive); under `COc1ccc(-c2ncnc3c2ncn3CC#CCCl)cc1`, 115% (inactive).
The same measure, in the same setting: under `COc1ccc(C(=O)C[C@]2(O)C(=O)Nc3c(Cl)ccc(Cl)c32)cc1` stands 51.2% (inactive); under `c1ccc2c(-c3nc(-c4c[nH]c5ccncc45)cs3)c[nH]c2c1`, 35% (inactive).
The same measure, in the same setting: under `C=CCNc1ccc2c3c(cccc13)C(=O)N(N1C(=O)c3cccc4cccc(c34)C1=O)C2=O` stands 92.8% (inactive).
With `N#Cc1c(-c2ccccc2)nc(SCC(=O)Nc2nc(-c3ccc(Cl)cc3)cs2)[nH]c1=O`, the growth is 106% (inactive).
`COc1cc(C(=O)/C=C/c2c(Cl)nc3sccn23)cc(OC)c1OC`: the growth was 90.7% (inactive).
The same measure, in the same setting: under `COc1ccc(-c2cc(-c3ccc(Cl)cc3)c(C#N)c(=O)n2CCCCCC(=O)Nc2ccccc2N)cc1` stands 51.5% (inactive); under `COc1cccc(/C=C2\C=C(c3ccccc3)N(Cc3ccccc3)C2=O)c1`, 39.3% (inactive); under `CCOC(=O)c1cn2ncnc(Oc3ccc(NC(=O)NCCN(C)C)c(Cl)c3)c2c1C`, 79.3% (inactive).
For `COc1ccc(N2C(=O)C(Oc3ccccc3)C2c2ccc(C)cc2)cc1` (configuration not stated), the growth is 88.8% (inactive).
On the same count and under the same terms, under `O=[N+]([O-])c1ccc(Cl)c(-c2cc(CCCCO)on2)c1` stands 103% (inactive); under `COc1cccc2nc3n(c12)C(c1c(F)cccc1F)SC3` (configuration not stated), 101% (inactive).
With `Cc1ccc(S(=O)(=O)N/N=C/C2(c3ccccc3)CC2)cc1`, the growth is 99% (inactive).
